Measurements taken from PubChem BioAssay (NCATS).
“And” between values parts separate entries of the source, which are not always exact repeats. Equal values may be shown once. Results filed as inconclusive are left out. The source made the active and inactive calls. Unless noted, calls come from the whole dose curve; as a rule, active = well fitted curve in the direction sought with a large enough effect; inconclusive = small, poorly fitted or top-dose-only effect, or another doubt; inactive = no such curve, though single readings can be large; an effect the other way counts as inactive or inconclusive.

Experiments:
[1] = biological target: Glucocorticoid receptor (Homo sapiens) (UniProt P04150); assay: GR-GFP Redistribution (AID 450;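 active = compounds whose dose series gives a full or clear partial fitted curve of increased nuclear translocation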; note: potency is the fitted concentration of half-maximal effect); conditions: U2OS GR-GFP nuclear translocation, laser cytometry, 2 h
Chain of Glucocorticoid receptor (Homo sapiens) (P04150 whole entry, looked up, the tested form may be a part): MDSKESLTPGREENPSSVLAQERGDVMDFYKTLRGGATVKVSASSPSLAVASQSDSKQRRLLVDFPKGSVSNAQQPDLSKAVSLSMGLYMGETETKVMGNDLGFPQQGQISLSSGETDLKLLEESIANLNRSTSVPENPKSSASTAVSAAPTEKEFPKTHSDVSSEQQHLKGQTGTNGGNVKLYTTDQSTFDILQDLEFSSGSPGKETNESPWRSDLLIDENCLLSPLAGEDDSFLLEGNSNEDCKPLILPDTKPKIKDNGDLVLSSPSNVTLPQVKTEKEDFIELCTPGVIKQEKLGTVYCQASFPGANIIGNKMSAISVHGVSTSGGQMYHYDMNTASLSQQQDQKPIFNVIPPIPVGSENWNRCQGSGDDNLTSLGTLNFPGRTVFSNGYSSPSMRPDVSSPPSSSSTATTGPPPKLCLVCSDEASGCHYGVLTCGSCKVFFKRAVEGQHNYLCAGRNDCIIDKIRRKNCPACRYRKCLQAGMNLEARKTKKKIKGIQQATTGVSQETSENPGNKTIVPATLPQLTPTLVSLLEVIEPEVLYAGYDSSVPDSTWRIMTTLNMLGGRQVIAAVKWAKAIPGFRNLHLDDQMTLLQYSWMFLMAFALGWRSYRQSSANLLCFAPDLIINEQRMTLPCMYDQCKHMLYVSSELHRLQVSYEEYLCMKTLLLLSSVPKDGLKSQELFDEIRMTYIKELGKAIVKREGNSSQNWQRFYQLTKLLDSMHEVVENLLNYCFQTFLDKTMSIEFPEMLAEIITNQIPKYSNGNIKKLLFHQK

[2] = biological target: Glucocorticoid receptor (Homo sapiens) (UniProt P04150); assay: GR-EFC Redistribution (AID 451; calls by dose curve; note: potency is the fitted concentration of half-maximal effect); conditions: CHO-K1 GR-EFC translocation, beta-gal luminescence, 2 h
Outline: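 CHO-K1 cells expressing nuclear EA and GR-ED fragments of b-gal; compounds titrated up to 46 uM final, 2 h at 37 C. GR nuclear translocation read as complemented b-gal luminescence after 1 h RT detection.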

[3] = biological target: Mitogen-activated protein kinase 10 (Mus musculus) (UniProt Q61831); assay: JNK3 AlphaScreen Assay (AID 530; active = well fitted curve in either direction with a large enough effect, not every such curve was filed as active;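 note: kinase came from lysate of stimulated human HepG2 cells; signal reports phosphorylation of biotinylated GST-cJun 1-79 at Ser73 with 10 µM ATP; % is set by controls: 0 for no effect and ±100 for the full control effect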)
Outline: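 HepG2 lysate (IL-1b/TNFa pre-activated) + biotin-GST-cJun 1-79 + anti-pSer73 cJun; cpd titration, 15 min RT; ATP 10 uM start; Tris pH 7.6, MgCl2, DTT, vanadate; beads in EDTA buffer; AlphaScreen.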

[4] = biological target: 3',5'-cyclic-AMP phosphodiesterase 4B (Homo sapiens) (UniProt Q07343); assay: qHTS Assay for Inhibitors of PDE-IV (AID 607; active = well fitted activation curve with a large enough effect in the main read-out, with a control signal flat, not every such curve was filed as active; note: % of control where 0% means no effect)
Chain of 3',5'-cyclic-AMP phosphodiesterase 4B (Homo sapiens) (Q07343 whole entry, looked up): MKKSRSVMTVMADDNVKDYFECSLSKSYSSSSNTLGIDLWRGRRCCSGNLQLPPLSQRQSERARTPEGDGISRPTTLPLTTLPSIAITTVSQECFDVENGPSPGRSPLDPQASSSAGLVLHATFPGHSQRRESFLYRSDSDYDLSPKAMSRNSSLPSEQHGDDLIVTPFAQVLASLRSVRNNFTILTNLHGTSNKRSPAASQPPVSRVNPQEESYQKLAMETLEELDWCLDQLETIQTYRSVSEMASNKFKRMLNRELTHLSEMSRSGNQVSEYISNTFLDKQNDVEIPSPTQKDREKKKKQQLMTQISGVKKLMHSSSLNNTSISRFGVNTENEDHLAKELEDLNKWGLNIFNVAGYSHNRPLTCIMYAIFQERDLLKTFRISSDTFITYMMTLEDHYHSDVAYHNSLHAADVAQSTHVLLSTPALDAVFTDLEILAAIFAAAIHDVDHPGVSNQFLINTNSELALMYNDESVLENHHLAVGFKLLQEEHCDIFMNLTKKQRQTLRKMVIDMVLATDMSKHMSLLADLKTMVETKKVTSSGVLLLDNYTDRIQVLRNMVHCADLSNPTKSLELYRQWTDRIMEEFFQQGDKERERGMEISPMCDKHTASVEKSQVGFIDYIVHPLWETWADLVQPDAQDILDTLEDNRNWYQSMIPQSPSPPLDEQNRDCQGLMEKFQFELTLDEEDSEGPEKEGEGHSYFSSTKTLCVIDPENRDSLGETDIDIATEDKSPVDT
Outline: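 Cell-based read-out of cAMP via a modified cyclic nucleotide-gated channel and membrane potential dye (535/590 nm) in HEK293 cells expressing PDE4 endogenously. Compounds tested up to 22.9 uM final; 100 uM RO 20-1724 reference.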

[5] = qHTS Assay for Identification of Small Molecule Agonists for Hypoxia Response Element Signaling Pathway (AID 914; active = well fitted activation curve with a large enough effect in the signal ratio, with a control signal flat, not every such curve was filed as active; the % refers to the signal ratio; note: potency is the fitted concentration of half-maximal effect; for activation: % of control where 0% means no effect); conditions: ME-180 HRE-bla reporter, beta-lactamase ratio, CoCl2, 17 h; activation: stronger effect = higher value
Outline: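 In Opti-MEM containing 0.5% dialyzed FBS and 10 mM HEPES, ME-180 HRE-bla cells received a compound titration and EC50 CoCl2. They were incubated 17 hours, then CCF4-loaded 2.5 hours at room temperature before ratio reading.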

[6] = Primary qHTS for small molecule stabilizers of the endoplasmic reticulum resident proteome: Secreted ER Calcium Modulated Protein (SERCaMP) assay (AID 1508630); note: % is set by controls: 0 for no effect and ±100 for the full control effect
Outline: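 The SH-SY5Y reporter protocol was run at 3 concentrations up to 38.3 uM (primary) or 11 concentrations (follow-up): 16 h compound, 100 nM thapsigargin for 4 h, then extracellular luciferase luminescence.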

[7] = biological target: Cytochrome P450 1A2 (Homo sapiens) (UniProt P05177); assay: p450-cyp1a2 (AID 410; calls by dose curve; note: potency is the fitted concentration of half-maximal effect)
Chain of Cytochrome P450 1A2 (Homo sapiens) (P05177 whole entry, looked up): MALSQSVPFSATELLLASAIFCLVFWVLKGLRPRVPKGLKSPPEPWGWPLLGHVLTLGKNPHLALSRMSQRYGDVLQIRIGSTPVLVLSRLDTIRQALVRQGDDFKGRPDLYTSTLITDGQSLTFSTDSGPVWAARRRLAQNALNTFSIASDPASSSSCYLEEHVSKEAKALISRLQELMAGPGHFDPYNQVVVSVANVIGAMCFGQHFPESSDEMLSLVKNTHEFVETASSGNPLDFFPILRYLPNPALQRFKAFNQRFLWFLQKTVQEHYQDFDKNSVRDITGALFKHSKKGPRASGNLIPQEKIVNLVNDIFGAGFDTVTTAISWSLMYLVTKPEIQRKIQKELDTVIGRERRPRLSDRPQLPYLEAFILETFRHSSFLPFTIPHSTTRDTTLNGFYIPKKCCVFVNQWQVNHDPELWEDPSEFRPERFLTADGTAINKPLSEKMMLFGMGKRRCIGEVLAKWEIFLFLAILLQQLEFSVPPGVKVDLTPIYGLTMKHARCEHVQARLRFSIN
Outline: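 20nM CYP1A2, 100uM Luciferin-ME (=Km), 100mM KPO4; cpd 10 min RT; +NADPH regen, 60 min RT; stop/detect 20 min; luminescence. Normalized to furafylline 57 uM = full inhibition.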

[8] = biological target: Cytochrome P450 3A4 (Homo sapiens) (UniProt P08684); assay: qHTS Assay for Inhibitors and Substrates of Cytochrome P450 3A4 (AID 884); note: nearly all actives have a fitted effect of over 50% in size; note: potency is the fitted concentration of half-maximal effect
Chain of Cytochrome P450 3A4 (Homo sapiens) (P08684 whole entry, looked up): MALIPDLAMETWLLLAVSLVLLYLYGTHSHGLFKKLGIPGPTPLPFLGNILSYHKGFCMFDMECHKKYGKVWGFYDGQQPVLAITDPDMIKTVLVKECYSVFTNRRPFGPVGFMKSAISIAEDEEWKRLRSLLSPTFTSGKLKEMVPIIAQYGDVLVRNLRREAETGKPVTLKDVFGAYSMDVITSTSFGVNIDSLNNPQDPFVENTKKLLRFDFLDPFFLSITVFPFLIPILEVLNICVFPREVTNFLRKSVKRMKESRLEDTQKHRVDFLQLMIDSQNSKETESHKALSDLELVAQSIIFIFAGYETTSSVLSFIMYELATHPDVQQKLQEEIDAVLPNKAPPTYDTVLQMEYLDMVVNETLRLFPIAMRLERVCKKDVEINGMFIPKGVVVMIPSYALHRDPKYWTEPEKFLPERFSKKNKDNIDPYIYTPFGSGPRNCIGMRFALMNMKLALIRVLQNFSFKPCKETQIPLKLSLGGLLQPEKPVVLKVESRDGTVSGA
Outline: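 Luminescent readout of luciferin produced by CYP3A4 (20 nM) dealkylation of Luciferin-PPXE, 25 uM (its KM). NADPH-driven reaction ran 60 min at RT after 10 min compound preincubation; data scaled to 57 uM ketoconazole as 100% inhibition.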

[9] = biological target: Cytochrome P450 3A4 (Homo sapiens) (UniProt P08684); assay: qHTS Assay for Activators of Cytochrome P450 3A4 (AID 885); note: nearly all actives have a fitted effect of over 65% in size
Outline: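 Luminescent readout of luciferin formed from 25 uM Luciferin-PPXE (KM level) by 20 nM CYP3A4 in 200 mM KPO4, with 60 min NADPH-driven reaction at room temperature after 10 min compound exposure. Ketoconazole (57 uM) defined 100% inhibition.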

[10] = biological target: Cytochrome P450 2C19 (Homo sapiens) (UniProt P33261); assay: qHTS Assay for Inhibitors and Substrates of Cytochrome P450 2C19 (AID 899); note: potency is the fitted concentration of half-maximal effect; nearly all actives have a fitted effect of over 60% in size
Chain of Cytochrome P450 2C19 (Homo sapiens) (P33261 whole entry, looked up): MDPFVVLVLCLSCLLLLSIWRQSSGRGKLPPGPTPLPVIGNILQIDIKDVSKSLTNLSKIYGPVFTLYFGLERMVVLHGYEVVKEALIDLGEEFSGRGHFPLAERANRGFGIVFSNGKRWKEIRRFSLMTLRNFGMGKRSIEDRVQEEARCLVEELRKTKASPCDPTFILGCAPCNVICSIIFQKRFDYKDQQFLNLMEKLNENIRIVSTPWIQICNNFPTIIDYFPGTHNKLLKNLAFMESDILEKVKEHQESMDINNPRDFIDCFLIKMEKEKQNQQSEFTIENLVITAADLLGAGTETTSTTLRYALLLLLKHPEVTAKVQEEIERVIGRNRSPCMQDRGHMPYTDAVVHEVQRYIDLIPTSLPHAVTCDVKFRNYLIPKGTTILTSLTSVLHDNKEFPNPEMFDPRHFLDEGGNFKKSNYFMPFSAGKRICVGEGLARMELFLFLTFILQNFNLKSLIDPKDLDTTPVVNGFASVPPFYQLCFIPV
Outline: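 5 nM human CYP2C19 with 10uM Luciferin-H EGE (at KM) in 50mM KPO4, compound preincubated 10 min at 37C, then NADPH regeneration for 60 min at 37C. Luciferin read by luminescence after detection reagent; normalized to 57uM ketoconazole as full inhibition.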

[11] = Confirmation and Secondary Assay for Modulators of Hemoglobin Beta Chain Splicing at IVS2 654 locus (AID 910);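 note: HeLa cells stably carrying EGFP split by mutant beta-globin IVS2-654 intron; % of control where 0% means no effect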
Outline: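 HeLa cells stably expressing EGFP interrupted by β-globin IVS2-654 intron, seeded overnight in Opti-MEM/2% FCS, then treated 2 days at 37 °C. Restored splicing read as total peak GFP intensity per well by laser scanning cytometry (488 nm excitation, 500–520 nm emission); 500 nM antisense PNA as control.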

[12] = Confirmation and Secondary Assay for Modulators of Hemoglobin Beta Chain Splicing at IVS2 705 locus (AID 930);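 note: HeLa cells stably expressing the EGFP-705 splicing reporter; GFP fluorescence per well restored by corrected splicing of the IVS2-705 intron in EGFP; % of control where 0% means no effect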
Outline: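 Per-well GFP, captured at 1 x 8 µm resolution with 488 nm excitation, served as the read-out for HeLa EGFP-705 cells incubated 2 days with test compound versus DMSO.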

[13] = biological target: Ubiquitin carboxyl-terminal hydrolase 1 (Homo sapiens) (UniProt O94782); assay: Inhibitors of USP1/UAF1: Pilot qHTS (AID 504865);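 note: rhodamine fluorescence freed from ubiquitin-rhodamine substrate followed over time; top concentration of the series differs between compounds; % is set by controls: 0 for no effect and ±100 for the full control effect; nearly all actives have a fitted effect of over 35% in size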
Chain of Ubiquitin carboxyl-terminal hydrolase 1 (Homo sapiens) (O94782 whole entry, looked up): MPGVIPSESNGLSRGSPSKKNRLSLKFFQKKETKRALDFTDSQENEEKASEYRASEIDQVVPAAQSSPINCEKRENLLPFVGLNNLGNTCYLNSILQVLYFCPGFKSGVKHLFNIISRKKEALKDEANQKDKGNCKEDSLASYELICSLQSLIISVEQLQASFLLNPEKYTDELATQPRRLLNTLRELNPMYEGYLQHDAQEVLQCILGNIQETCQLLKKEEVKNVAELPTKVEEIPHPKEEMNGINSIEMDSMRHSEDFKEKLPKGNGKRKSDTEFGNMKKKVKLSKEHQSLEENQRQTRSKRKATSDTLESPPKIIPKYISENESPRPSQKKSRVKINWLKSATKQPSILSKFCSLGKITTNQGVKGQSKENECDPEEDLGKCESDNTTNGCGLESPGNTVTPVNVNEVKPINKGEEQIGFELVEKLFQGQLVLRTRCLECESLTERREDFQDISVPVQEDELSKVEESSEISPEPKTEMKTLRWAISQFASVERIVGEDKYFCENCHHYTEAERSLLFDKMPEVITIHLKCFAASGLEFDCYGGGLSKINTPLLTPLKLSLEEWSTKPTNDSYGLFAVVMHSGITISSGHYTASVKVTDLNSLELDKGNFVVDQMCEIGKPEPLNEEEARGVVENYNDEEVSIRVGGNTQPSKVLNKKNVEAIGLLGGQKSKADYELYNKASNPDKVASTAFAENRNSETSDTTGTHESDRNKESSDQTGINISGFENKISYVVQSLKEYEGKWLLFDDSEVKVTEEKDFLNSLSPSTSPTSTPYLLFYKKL
Outline: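 In 50mM HEPES pH 7.8 containing 0.5mM EDTA, 1mM TCEP, 0.1 mg/ml BSA and 0.01% Tween-20, 1nM USP1/UAF1 is exposed to compound for 15 min, then Ub-Rho (150nM final) is added and fluorescence is read over time.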

[14] = qHTS Assay for Lipid Storage Modulators (AID 1519; calls by dose curve); conditions: Drosophila S3 cells, BODIPY lipid droplet/cell ratio, laser cytometry, cells loaded with oleic acid
Outline: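 Cells seeded at 5,000 per well were treated with compounds over a concentration series and loaded with oleic acid (400 uM, as added). Lipid droplet fluorescence (488 nm excitation, 500-530 nm channel) was read by laser-scanning cytometry and normalized to 20 uM Triacsin C.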

[15] = NFAT Signaling Pathway (AID 444; active = well fitted curve in either direction with a large enough effect, not every such curve was filed as active;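 note: carbachol stimulus at about its EC50 of 1 µM final; % is set by controls: 0 for no effect and ±100 for the full control effect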); conditions: Jurkat NFAT-bla M1, carbachol, beta-lactamase ratio, 5 h; at 7.69 µM (top of the series) unless noted
Outline: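 Jurkat cells with NFAT-driven β-lactamase reporter and co-expressed M1 receptor, stimulated with carbachol (final 1 uM, ~EC50), compound titration, 5 h at 37 °C. CCF4 loaded 1 h at RT; 460/530 nm ratio gave %activity and AC50.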

[16] = Stat Signaling Pathway (AID 446; active = well fitted curve in either direction with a large enough effect, not every such curve was filed as active;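 note: ME-180 cervical cancer cells given 40 pM IL-6 alongside compound; SIE-controlled beta-lactamase reporter measured as 460/530 nm FRET emission ratio; % is set by controls: 0 for no effect and ±100 for the full control effect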); conditions: ME-180 SIE beta-lactamase reporter, IL-6 stimulated, 5 h; at 7.69 µM (top of the series) unless noted
Outline: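 FRET read-out (405 nm excitation, 460/530 nm emission) of a beta-lactamase reporter under a STAT-inducible element in ME-180 cervical carcinoma cells. Cells with compound receive 40 pM IL-6 for 5 h. Values are normalised to AC90 stimulation and AC90 JAK-inhibitor controls.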

[17] = biological target: DNA dC->dU-editing enzyme APOBEC-3G (Homo sapiens) (UniProt Q9HC16); assay: qHTS for inhibitors of Vif-A3G interactions: Validation (AID 588379); note: 0% is about no effect
Chain of DNA dC->dU-editing enzyme APOBEC-3G (Homo sapiens) (Q9HC16 whole entry, looked up): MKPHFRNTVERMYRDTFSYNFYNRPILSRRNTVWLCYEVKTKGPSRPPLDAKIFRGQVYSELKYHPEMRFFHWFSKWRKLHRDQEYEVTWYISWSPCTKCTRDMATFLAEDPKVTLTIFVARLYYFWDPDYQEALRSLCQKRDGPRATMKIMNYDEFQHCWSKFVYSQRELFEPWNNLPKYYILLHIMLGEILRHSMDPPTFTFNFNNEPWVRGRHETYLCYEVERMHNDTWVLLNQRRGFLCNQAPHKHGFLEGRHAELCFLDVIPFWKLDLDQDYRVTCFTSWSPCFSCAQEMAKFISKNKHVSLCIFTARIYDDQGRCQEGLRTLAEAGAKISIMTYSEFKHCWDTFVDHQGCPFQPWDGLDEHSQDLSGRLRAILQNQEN
Outline: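 Yellow fluorescence (Ex 488, Em 500-530) of Vif-coexpressing HeLa A3G-eYFP cells, scanned by Acumen cytometer, reports blocked A3G degradation. Cells plated at 700/well overnight at 37 deg C before compound addition, then a further overnight compound incubation at 37 deg C.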

[18] = AP1 Signaling Pathway (AID 357; active = well fitted curve in either direction with a large enough effect, not every such curve was filed as active); conditions: ME-180 (cervical carcinoma) AP-1-bla reporter, EGF-induced, beta-lactamase ratio, 5 h; at 7.69 µM (top of the series) unless noted
Outline: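 In this screen, ME-180 cells in Opti-MEM with 0.5% dialyzed FBS received EC50 EGF and compound titrations for 5 h. AP-1 reporter beta-lactamase was detected via CCF4 ratio, giving AC50 for positive and negative modulators.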

[19] = measured here: cell count channel max response
[20] = measured here: lipid channel max response

CN(C)c1ncc2nc(-c3ccc(Cl)cc3)c(=O)n(C3CC3)c2n1
active: Potency [5] 2.51 µM
inactive: Potency [1] > 9.22 µM | Potency [2] > 46 µM | Potency [3] | Potency [4] | outcome [6]

COc1ccc2[nH]cc(CCNc3nc(-c4ccc(C(=O)N(C)C)cc4)nc4ccccc34)c2c1
inactive: Potency [1] > 46 µM | Potency [2] > 46 µM | Potency [3] | Potency [4] | Potency [9] | Potency [11] | outcome [12] | Potency [13] | outcome [6]
active: Potency [7] 15.8 µM | Potency [8] 2.51 µM | Potency [10] 3.16 µM

CC(C)(C)c1cc(C(=O)/C=C/c2ccc(C(=O)O)cc2)cc(C(C)(C)C)c1
active: Potency [8] 20 µM
inactive: Potency [9] | outcome [6]

CC(=O)NC(C(=O)O)C(C)(C)SN=O (stereo not given)
9%: max response [14, 20]
inactive: activity change, negative = inhibition ([14]; at 57.5 µM (top of the series)) 0.182%
6.33%: max response [14, 19]

Cc1[nH]ccc2c1[nH]c1cc(=O)ccc12
inactive: activity change, negative = inhibition [15] -37.6% [at 17.2 µM] | activity, negative = inhibition [16] 4.88% [at 17.2 µM] | Potency [1] > 20.6 µM and > 46 µM | Potency [2] > 20.6 µM and > 46 µM | Potency [3] | Potency [4] | outcome [12] | activity change, negative = inhibition ([14]; at 25.7 µM (top of the series)) -0.514% | activity change, negative = inhibition ([14]; at 57.5 µM (top of the series)) 6.27% | Potency [13] | outcome [17]
11.1% and 0.549%: max response [14, 19]
9.17% and 10.7%: max response [14, 20]

Nc1ccc(C(=O)O)c(O)c1 (tested in a mixture with another compound)
inactive: activity change, negative = inhibition ([14]; at 57.5 µM (top of the series)) 15.3%
6.65%: max response [14, 19]
22.7%: max response [14, 20]

O=C(c1cnccn1)N1CCC2(CCCN(Cc3ccncc3)C2)CC1
inactive: activity change, negative = inhibition [18] -12.8% | activity, negative = inhibition [16] 6.38% | Potency [2] > 46 µM | Potency [3] | Potency [4] | outcome [6]

COC(=O)N1CCC2(CCCN(c3ncccn3)C2)CC1
inactive: activity change, negative = inhibition [18] -15% | activity change, negative = inhibition [15] 6.41% | activity, negative = inhibition [16] 1.72% | Potency [2] > 46 µM | Potency [3] | Potency [4] | activation [5] 12.6% | outcome [6]

O=c1ccc2cc(O)c(O)cc2o1
-16.4% and -4.98%: max response [14, 19]
inactive: activity change, negative = inhibition [18] 12.2% [at 17.2 µM] | activity change, negative = inhibition [15] 28.9% [at 17.2 µM] | Potency [1] > 20.6 µM | Potency [2] > 20.6 µM | Potency [3] | Potency [4] | Potency [8] | Potency [9] | Potency [11] | outcome [12] | activity change, negative = inhibition ([14]; at 25.7 µM (top of the series)) -3.37% | activity change, negative = inhibition ([14]; at 57.5 µM (top of the series)) -7.91% | Potency [13]
-18.9% and -8.28%: max response [14, 20]
active: Potency [5] 10 µM
